High-throughput results as filed in PubChem BioAssay.
Hits are enriched below; roughly 7.9% of the tested compounds scored in any of these assays.
KB-3-1 cytotox: KB-3-1 parental cell cytotoxicity | KB-3-1 viability, CellTiter-Glo ATP luminescence, 72 h | Potency, µM (top dose mostly 46.1 µM), usual class: cytotoxic | 400,000 tested, 1.4% active; further: on the % scale 0 is the no-effect control and ±100 the full control effect; nearly all actives have a fitted effect of over 60% in size
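Cells are dispensed, compounds pinned in, plates held at 37 °C for 72 h, then CellTiter-Glo is added and luminescence read after 10 minutes. Cell line: parental KB-3-1 in phenol-red-free DMEM, 10% FBS.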
HT1080-NT tox: kills 2HG-producing HT-1080-NT fibrosarcoma cells. AID 686970. 360,000 tested, 1.6% active. Potency, µM (titrated, usually from 46.1 µM), for inactives: at the highest dose activity, negative = less viability, usual class: cytotoxic. HT-1080-NT fibrosarcoma viability, CellTiter-Glo ATP luminescence, 48 h;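 further: NT is the 2HG producing partner of a matched IDH1 knockdown line; 0% = DMSO-treated cells and -100% = media-only wells without cells; nearly all actives have a fitted effect of over 55% in size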
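Compounds were tested in concentration-response format on HT-1080-NT cells for 48 hours at 37 degrees C. Cell viability came from CellTiter-Glo luminescence; curves were classified by r2, response magnitude and activity.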
SW480 rereplic: inducers of DNA re-replication in SW480 colon cancer cells; SW480 DNA re-replication, Hoechst DNA content imaging, 48 h; Potency, µM (series often up to 46.1 µM), without a hit: at the top dose re-replication activation, usual class: activators; 340,000 tested, 1.8% active; AID 624297; further: % of control where 0% means no effect; nearly all actives have a fitted effect of over 55% in size
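DNA re-replication was detected as more nuclei of elevated Hoechst intensity after 48 hr exposure to compound (23 nL pinned per well of 250 cells).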
KB-V1 cytotox: KB-V1 MDR subline cytotoxicity | 400,000 tested, 3.4% active | KB-V1 MDR cells viability, CellTiter-Glo, 72 h | Potency, µM (titrated, usually from 46.1 µM), hits mostly cytotoxic; further: on the % scale 0 is the no-effect control and ±100 the full control effect; nearly all actives have a fitted effect of over 60% in size
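Readout: CellTiter-Glo luminescence, 10 min after addition. Cells: KB-V1 MDR subline, 72 h at 37 degrees C with compound. Analysis: corrected, normalized data fitted to concentration-effect curves.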
MCF10A rerep: DNA re-replication induction in MCF 10a cells; MCF 10A DNA re-replication, Hoechst nuclear intensity, 48 h; Potency, µM (highest dose often 46.1 µM), inactives show at the top dose activity, positive = re-replication, usual class: activators; 350,000 tested, 2.9% active; AID 624296; further: % of control where 0% means no effect; nearly all actives have a fitted effect of over 50% in size
HT1080 IDH1KD tx: toxicity to HT-1080 IDH1 knockdown cells (counter line); 360,000 tested, 2% active; HT-1080 IDH1 knockdown viability, ATP luminescence, 48 h; AID 686971; Potency, µM (titrated, usually from 46.1 µM), for inactives: at the highest dose activity, negative = toxicity, usual class: cytotoxic;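 further: 0% = DMSO wells and -100% = cell-free medium wells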
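Luminescent ATP read-out (CellTiter-Glo, 10 min at room temperature) after 48 h compound exposure at 37 °C gave viability of IDH1-knockdown HT-1080 cells. Activity was normalised to DMSO and cell-free wells, then fitted as concentration-response curves.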
* = called active by the depositor; i = inactive; ? = inconclusive; . = no result given; [ ] = remark or other dose. The call rests on the fitted dose curve; in most records, active means well fitted curve in the direction sought with a large enough effect; inconclusive means small, poorly fitted or top-dose-only effect, or another doubt; inactive means no such curve, though single readings can be large; an effect the other way counts as inactive or inconclusive. Potency means the concentration at half of the fitted maximal effect.

SMILES	KB-3-1 cytotox	HT1080-NT tox	SW480 rereplic	KB-V1 cytotox	MCF10A rerep	HT1080 IDH1KD tx
CCN(CC)S(=O)(=O)c1cccc(NC(=O)Nc2cccc(C(F)(F)F)c2)c1	7.3µM*	?	?	8.2µM*	23µM*	21µM*
COc1ccc(C(=O)Nc2ccc3c4c(cccc24)CC3)cc1	i	-15%	7%	13µM*	8%	?
CN1CCN(NC(=O)c2cccc(S(=O)(=O)N3CCCCCC3)c2)CC1	i	5%	-23%	i	-1%	-4%
Cn1nccc1C(=O)NC1CCCc2c1cnn2-c1ccc(C(C)(C)C)cc1 (stereo unspecified)	?	1.3µM*	?	?	18µM*	1.3µM*
CSc1cc(-c2ccc(Cl)cc2)n(Cc2ccccc2)c(=O)c1C#N	16µM*	5%	-3%	i	15%	6%
Cc1ccc(-c2csc(/C(C#N)=C/Nc3ccc4c(c3)OCCO4)n2)cc1	i	14%	?	i	3.7µM*	7%
CC(C)n1c(N2CCN(C(=O)Nc3ccccc3)CC2)nc2ccccc21	i	-1%	-1%	i	1%	12%
CC(C)(C)OC(=O)C(Cc1ccc(OC(C)(C)C)cc1)NC(=O)CNC(=O)OCc1ccccc1 (stereo unspecified)	?	0%	-30%	2.9µM*	?	-14%
O=C(O)c1cc(-c2ccco2)[nH]n1	i	8%	-4%	i	-180%[0.0737 µM]	10%
COC(=O)c1cc(=O)n(CCc2ccc(OC)c(OC)c2)c(=Nc2ccc(F)c(Cl)c2)s1	?	16µM*	6%	21µM*	3.3µM*	?
CCOC(=O)C1(C)NC(c2ccc(N(C)C)cc2)C2C(=O)N(c3ccc(OC)cc3)C(=O)C21 (stereo unspecified)	i	?	-2%	i	-1%	16%
CCCCn1cnc2c(c(-c3ccccc3)c(-c3ccccc3)n2Cc2ccco2)c1=N	i	-20%	-10%	i	6%	-16%
O=C1CC(N(CCc2ccccc2)C(=S)Nc2ccccc2)C(=O)N1c1ccc(Br)cc1 (stereo unspecified)	?	16µM*	?	?	?	?
Nc1c(C(=O)Nc2ccc3c(c2)OCCO3)nnn1Cc1cccc(Br)c1	i	-28%	?	15µM*	?	13µM*
CCOc1ccc(S(=O)(=O)N2CCN(C(=O)c3ccco3)CC2)cc1	i	2%	?	i	-2%	12%
O=C(Nc1ccccc1N1CCOCC1)c1cc(-c2ccncc2)nc2ccccc12	i	-26%	8%	18µM*	18%	-26%
COc1ccccc1NS(=O)(=O)c1cc(NC(=S)Nc2cc(C)cc(C)c2)ccc1Cl	?	11%	9%	15µM*	5%	10%
CCCn1c(=O)c(C(=O)NNS(=O)(=O)c2ccc(C)cc2)c(O)c2ccccc21	?	?	3%	?	?	33µM*
CCCCN1/C(=C/c2ccc3ccccc3[n+]2CC)Sc2ccccc21	i	?	-1%	i	8%	15µM*
CCn1c2ccccc2c2cc(NC(=O)c3ccc([N+](=O)[O-])cc3)ccc21	?	-11%	14%	i	19%	-17%
Cc1cc(C)n(-c2nc3ccccc3c(=O)n2OCC(=O)N(C)C)n1	i	-4%	-1%	i	-3%	-5%
CCN(CC)S(=O)(=O)c1ccc(C(=O)OCC(=O)N2CCOCC2)cc1	i	-6%	-5%	i	-2%	1%
COC(=O)C1=CN(Cc2ccccc2)C=C(C(=O)OC)C1c1ccc(OC)c(OC)c1	i	13%	9%	i	14%	9%
COc1ccccc1N1C(N)=NC(N)=NC1(C)C	i	1%	-5%	i	-2%	-7%
COc1ccc(-c2oc(=O)c3cc(OC)c(OC)cc3c2-c2ccc3c(c2)OCO3)cc1	i	-3%	?	i	26%	-6%
SMILES	KB-3-1 cytotox	HT1080-NT tox	SW480 rereplic	KB-V1 cytotox	MCF10A rerep	HT1080 IDH1KD tx
CCOC(=O)c1[nH]c(CSc2nnc(-c3ccc(OC)cc3)o2)c(C(=O)OCC)c1C	i	-4%	9%	?	16µM*	-2%
Cc1cc(Cl)n2c(nc3cc(F)c(F)cc32)c1C#N	7.3µM*	5.8µM*	6.5µM*	5.8µM*	?	5.2µM*
O=C(NNC(=O)C1CC(=O)N(c2ccc3c(c2)OCCO3)C1)c1ccc(F)cc1 (stereo unspecified)	i	-1%	0%	?	0%	0%
COc1cc2c(cc1NC(=O)CSc1cccc[n+]1[O-])oc1ccccc12	?	4%	-7%	12µM*	15%	3%
O=C(O)CCCC(=O)N1CCN(c2nc(-c3ccccc3Cl)c3cc(Br)ccc3n2)CC1	i	-16%	-13%	i	?	?
COc1ccc2[nH]c3c(=O)n(/N=C/[C@H]4C(C)C=C(C)CC4C)c(=O)[nH]c3c2c1 (stereo partly specified)	?	?	18µM*	i	12µM*	?
CCOc1ccc(C(=O)c2ccncc2)cc1	i	-4%	-2%	i	-2%	-20%
COc1ccc(CN2C(=O)c3ccccc3C2=O)cc1C(=O)Nc1ccccc1N1CCOCC1	i	-9%	-1%	?	-1%	-12%
Cc1cccc(-c2noc(-c3ccc(N4CCCC4)c([N+](=O)[O-])c3)n2)c1	i	.	.	i	.	.
CCSC(=O)N1c2ccc(OC)cc2C=CC1C#N (stereo unspecified)	0.65µM*	0.46µM*	?	0.73µM*	1.2µM*	?
CCOC(=O)c1[nH]c(C)c(C(=O)N2CCCC(Nc3ccc(C)c(C)c3)C2)c1C (stereo unspecified)	i	8%	?	i	-1%	0%
COc1ccc(-c2cc(C(F)(F)F)nc(N3CCN(C)CC3)n2)cc1	?	?	-3%	12µM*	?	?
N#Cc1c(N)nc2c(c1-c1ccc(F)cc1)CCC2	i	16%	?	i	13µM*	11%
CCC/C=C/c1ccc(CN2C(C(C)C)C(=O)N(Cc3cn(CCC4OCCCO4)nn3)CCS2(=O)=O)cc1 (stereo unspecified)	i	-4%	.	i	.	-17%
Cc1ccc(N=Nc2ccc(O)c(/C=N\NC(=O)c3ccc(N)cc3)c2)cc1C	i	4µM*	3.7µM*	i	0%	1.6µM*
COc1cccc(-c2nn(C)c3sc(C(=O)NCc4ccco4)cc23)c1	?	-21%	9%	i	6.3µM*	?
COC(=O)c1cccc(C23CC4(C2)[C@H](CN(Cc2ccc(C(F)(F)F)cc2)[C@@H]4c2ccccc2)C3c2ccc(C(F)(F)F)cc2)c1 (stereo partly specified)	13µM*	-11%	0%[9.22 µM]	i	0%	-28%
Nc1nc(Cl)nc2c1ncn2C1CC(O)C(CO)O1 (stereo unspecified)	8.2µM*	?	?	?	?	?
O=S(=O)(Nc1ccc2c(c1)OCCO2)c1ccc(Br)s1	i	-23%	-8%	i	-2%	-17%
